# Data from article PMC7155171, “Probing the Open Global Health Chemical Diversity Library for Multistage-Active Starting Points for Next-Generation Antimalarials” (ACS Infectious Diseases, 2020).
# Experiments:
# [1] = system: P. berghei liver stage (PbLuc); set-up: species or system HepG2-A16-CD81; P. berghei luciferase sporozoite infection of hepatocytes, liver stage luminescence; conditions: inhibitor; for PbLuc primary screen (10uM): inhibition % (n=1): 48 h
# [2] = system: HepG2-A16-CD81 hepatocytes; set-up: Uninfected hepatocyte viability, CellTiter-Glo luminescence; conditions: cytotoxicity primary screen, inhibitor
SMILES,PbLuc primary screen (10uM): inhibition % (n=1) [1] [%],PbLuc primary screen (2uM): inhibition % (n=1) [1] [%],HepG2 toxicity primary screen (10uM): inhibition % (n=1) [2] [%]
CCc1c(C)[nH]c2cc(C3CCN(Cc4ccccc4F)C3)nn2c1=O (stereo not drawn) [DDD01270117],85.9,29.7326,1.7
Cc1ncsc1C(=O)N1CCCCC1c1cc2[nH]c(C)c(C)c(=O)n2n1 (stereo not drawn) [DDD01059037],-26.2,11.32,-8.94
CCc1c(C)[nH]c2cc(C3CCN(Cc4cccnc4)C3)nn2c1=O (stereo not drawn) [DDD01060570],-33.4,31.56,-25.4
CCc1cc(=O)n2nc(C3CCN(C(=O)c4ccccn4)CC3)cc2[nH]1 [DDD01057364],-2.695,26.22,2.29
CCc1ccc(NC(=O)Nc2c(O)c3ccccc3oc2=O)cc1 [DDD01037337],-11.4,49.69,5.95
Cc1[nH]n(C2CCS(=O)(=O)C2)c(=O)c1Cc1ccccc1 (stereo not drawn) [DDD01026976],36.9,-17.38,-44.6
CCC(CO)N(Cc1cccnc1)C(=O)c1ccc(C(F)(F)F)[nH]c1=O (stereo not drawn) [DDD01253913],-28.9,20.89,-1.12
Cc1cc(=O)n2nc(C3CCN(C(=O)c4ccccn4)CC3)cc2[nH]1 [DDD01057174],7.55,-10.49,-3.3635
Cc1[nH]c2cc(C3CCN(Cc4cccc(F)c4F)C3)nn2c(=O)c1C (stereo not drawn) [DDD01270135],90.4,18.8,0.333
CSc1cccc(NC(=O)Nc2c(O)c3ccccc3oc2=O)c1 [DDD01037688],1.86,28.0462,4.45
COc1cccc(F)c1-c1nc2c(C3CC3)[nH]n(C)c-2n1 [DDD01246655],-18.5,21.14,0.271
Fc1cccc(C2=NN=CC2=C2NC(CN3CCOCC3)=NO2)c1 [DDD01244908],13.7,24.36,-7.58
Cn1nc(C2CC2)c(-c2ccc3c(c2)OCO3)c1N [DDD01074640],16.5,58.6,-47.475
CCCn1ncc(-c2nc3c[nH]n(CC)c-3n2)c1C [DDD01252709],-42.8,-36.8,4.05
COc1ccc(-c2c(C(C)C)nn3c(N)c(C#N)nnc23)cc1 [DDD01035184],53.1,9.631,-12.2
Cc1ccccc1CN(C)C(=O)CCC1=NC(=C2N=CN=N2)NO1 [DDD01062116],13.7,27.4706,-42.09
Cc1cc(=O)n(-c2ccc3nnc(C)n3n2)[nH]1 [DDD01038570],6.83,18.99,9.24
Cc1[nH]n(Cc2ccc(F)cc2)c2nnc(N)c1-2 [DDD01012470],78.2,11.14,1.11
COc1ccc(F)cc1-c1nc2c(C3CC3)[nH]n(C)c-2n1 [DDD01250494],-12.1,-45.41,-2.18
COc1cc2c(cc1-c1nc3c[nH]n(C(C)C4CC4)c-3n1)OCO2 (stereo not drawn) [DDD01244142],34,67.28,4.82
CCc1cc(=O)n2nc(C3CCN(C(=O)c4cccnc4)CC3)cc2[nH]1 [DDD01057176],13.3,-5.593,7.09
CC(NC(=O)CCC1=NC(=C2N=CN=N2)NO1)c1ccc(F)cc1F (stereo not drawn) [DDD01068293],33.4,-26.534,-2.05
